Data as given in publication PMC5540273 (PLoS ONE, 2017).

Assays:
Details in all cases: concentration: 1 μM, replicates: in singlicate; n = 1
[1] = system: PRKCI
[2] = system: PRKCQ
[3] = system: PRKD1
[4] = system: PRKD2
[5] = system: PRKD3
[6] = system: PRKG1
[7] = system: PRKG2
[8] = system: T1, PRKR
T1 construct: gene EIF2AK2

[9] = system: PRKX
[10] = system: PRP4
[11] = system: T2, PYK2
T2 construct: gene PTK2B

[12] = system: QSK
[13] = system: RAF1
[14] = system: RET
[15] = system: RIOK1
[16] = system: RIOK2
[17] = system: RIOK3
[18] = system: RIPK1
[19] = system: RIPK2
[20] = system: RIPK4
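Further: KINOMEscan kinase panel screen.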

| SMILES | %Inh [1] [%] | %Inh [2] [%] | %Inh [3] [%] | %Inh [4] [%] | %Inh [5] [%] | %Inh [6] [%] | %Inh [7] [%] | %Inh [8] [%] | %Inh [9] [%] | %Inh [10] [%] | %Inh [11] [%] | %Inh [12] [%] | %Inh [13] [%] | %Inh [14] [%] | %Inh [15] [%] | %Inh [16] [%] | %Inh [17] [%] | %Inh [18] [%] | %Inh [19] [%] | %Inh [20] [%] |
| --- | --- | --- | --- | --- | --- | --- | --- | --- | --- | --- | --- | --- | --- | --- | --- | --- | --- | --- | --- | --- |
| CN1c2ccc(NCc3ccc(F)cc3)cc2-c2c(cnn2C)S1(=O)=O | 29 | 12 | 13 | 1 | 0 | 0 | 7 | 0 | 0 | 33 | 0 | 10 | 1 | 0 | 10 | 0 | 0 | 3 | 0 | 0 |
| O=C(NCCNc1ccnc(Nc2ccc(F)cc2)n1)Nc1ccccc1F [GSK1379880] | 25 | 0 | 0 | 0 | 0 | 0 | 0 | 0 | 9 | 21 | 16 | 0 | 22 | 5 | 17 | 5 | 0 | 0 | 1 | 11 |
| O=C(Nc1n[nH]c2cc(-c3cccc(F)c3)ccc12)C1CC1 [SB-735464] | 0 | 5 | 0 | 0 | 1 | 16 | 0 | 0 | 0 | 7 | 0 | 28 | 15 | 0 | 66 | 40 | 0 | 38 | 0 | 18 |
| Fc1ccc(-c2ncn(CCCN3CCOCC3)c2-c2ccccn2)cc1 [SB-211742] | 100 | 0 | 0 | 31 | 0 | 0 | 1 | 12 | 0 | 44 | 0 | 0 | 29 | 7 | 27 | 0 | 41 | 0 | 0 | 0 |
| Cc1cccc(-c2nc(Nc3ccc4ncsc4c3)c3ccccc3n2)n1 [GW867588] | 14 | 5 | 98.7 | 99.8 | 66 | 0 | 0 | 17 | 0 | 0 | 0 | 11 | 0 | 0 | 20 | 31 | 0 | 0 | 5 | 13 |
| CCc1nc(-c2cccc(C)c2)c(-c2ccnc(NCc3ccccc3)c2)s1 | 0 | 31 | 0 | 13 | 0 | 0 | 0 | 0 | 0 | 6 | 9 | 0 | 24 | 4 | 10 | 0 | 22 | 0 | 26 | 0 |
| CC(C)(C)n1cnc2c(N)ncnc21 [SKF-97359] | 0 | 0 | 0 | 13 | 0 | 12 | 0 | 0 | 0 | 17 | 0 | 0 | 15 | 19 | 2 | 0 | 0 | 0 | 0 | 67 |
| c1ccc(-c2cc(-c3c[nH]nc3-c3ccccn3)ccn2)cc1 [GW576604] | 23 | 0 | 67 | 49 | 50 | 0 | 0 | 3 | 0 | 22 | 0 | 0 | 4 | 16 | 37 | 1 | 25 | 0 | 94.6 | 0 |
| Cc1ccc(C(=O)NCC(N)=O)cc1-n1c(C)cc(OCc2ccc(F)cc2F)c(Br)c1=O | 36 | 26 | 23 | 0 | 15 | 0 | 12 | 0 | 22 | 0 | 15 | 0 | 37 | 5 | 1 | 0 | 0 | 13 | 0 | 0 |
| Cc1cccc(-c2nc(-c3ccc(S(C)(=O)=O)cc3)sc2-c2ccncc2)c1 | 0 | 9 | 0 | 0 | 0 | 0 | 0 | 2 | 1 | 6 | 2 | 8 | 25 | 14 | 19 | 27 | 0 | 0 | 59 | 0 |
